Data as given in PubChem BioAssay.
Calls of active or inactive are those of the source. Unless noted, how the calls were made is not given here.

How the values were obtained:
[1] = compound effects on lung adenocarcinoma cell viability – A549, calcein-AM fluorescence, 48 h, basal, profiling panel (AID 1162); conditions: higher = more signal; further: test concentration not given here
[2] = compound effects on differentiated 3T3-L1 adipocyte viability – cell-based, 3T3-L1 adipocytes, calcein-AM fluorescence, 48 h, basal, profiling panel (AID 1163); conditions: 3T3-L1 adipocytes viability, higher = more signal; further: test concentration not given here
[3] = compound effects on hepatocellular carcinoma cell viability – HepG2, calcein-AM fluorescence, 48 h, basal, profiling panel (AID 1164); conditions: higher = more signal; further: test concentration not given here
[4] = compound effects on multiple myeloma cell viability – MM1S, calcein-AM fluorescence, 48 h, basal, profiling panel (AID 1165); conditions: higher = more signal; further: test concentration not given here
[5] = calcein-AM signal in unstimulated myeloma cells – cell-based, calcein-AM fluorescence, 48 h, PK04 Diversity Set, profiling panel (AID 1166); conditions: RPMI8226 myeloma viability, higher = more signal;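 further: cells grown under basal conditions without added stimulus; test concentration not given here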
[6] = JC-1 mitochondrial signal, unstimulated HepG2 cells – cell-based, JC-1 fluorescence, 24 h, 100 nL compound, profiling panel (AID 1167); conditions: HepG2 mitochondrial potential, higher = more signal; further: test concentration not given here
[7] = JC-1 mitochondrial signal, unstimulated adipocytes – cell-based, JC-1 fluorescence, 3T3-L1 adipocytes, 24 h, 100 nL compound, profiling panel (AID 1168); conditions: JC-1 mitochondrial fluorescence, higher = more signal, called active from +8 up or from −8 down; further: test concentration not given here
[8] = JC-1 mitochondrial signal, unstimulated myeloma cells – cell-based, JC-1 fluorescence, RPMI8226, 24 h, 100 nL compound, profiling panel (AID 1169); conditions: JC-1 mitochondrial potential fluorescence, higher = more signal; further: test concentration not given here
[9] = JC-1 mitochondrial signal, unstimulated MM1S myeloma – cell-based, JC-1 fluorescence, 24 h, 100 nL compound, profiling panel (AID 1170); conditions: MM1S mitochondrial potential, higher = more signal; further: test concentration not given here
[10] = resazurin metabolic signal in A549 cells – cell-based, resazurin fluorescence, 24 h, PK04 Diversity Set, profiling panel (AID 1171); conditions: A549 viability, higher = more signal, called active from +8 up or from −8 down; further: test concentration not given here
[11] = resazurin metabolic signal in HepG2 cells – cell-based, resazurin fluorescence, 24 h, PK04 Diversity Set, profiling panel (AID 1172); conditions: HepG2 viability, higher = more signal; further: test concentration not given here
[12] = budding yeast growth changes without added modifier – OD600, strain BY4716, 24 h, basal condition, primary screen (AID 1173); conditions: S. cerevisiae BY4716 growth, OD600, 24 h; higher = more signal, called active from +8 up or from −8 down
[13] = viability profiling in MM1S myeloma cells – cell-based, resazurin fluorescence, basal, 24 h, PK04 Diversity Set, profiling panel (AID 1174); conditions: higher = more signal, called active from +8 up or from −8 down; further: test concentration not given here
[14] = biological target: Dihydroorotate dehydrogenase (quinone), mitochondrial (Plasmodium falciparum (isolate 3D7)) (UniProt Q08210); assay: inhibition of P. falciparum DHODH – biochemical, C-terminal His tag, absorbance 600 nm, primary screen (AID 1175); conditions: PfDHODH enzyme, DCIP absorbance 600 nm; higher = more signal, called active from +8 up or from −8 down;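 further: recombinant parasite enzyme with a five histidine tag at its C terminus; test concentration not given here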
Chain of Dihydroorotate dehydrogenase (quinone), mitochondrial (Plasmodium falciparum (isolate 3D7)) (Q08210 whole entry, looked up): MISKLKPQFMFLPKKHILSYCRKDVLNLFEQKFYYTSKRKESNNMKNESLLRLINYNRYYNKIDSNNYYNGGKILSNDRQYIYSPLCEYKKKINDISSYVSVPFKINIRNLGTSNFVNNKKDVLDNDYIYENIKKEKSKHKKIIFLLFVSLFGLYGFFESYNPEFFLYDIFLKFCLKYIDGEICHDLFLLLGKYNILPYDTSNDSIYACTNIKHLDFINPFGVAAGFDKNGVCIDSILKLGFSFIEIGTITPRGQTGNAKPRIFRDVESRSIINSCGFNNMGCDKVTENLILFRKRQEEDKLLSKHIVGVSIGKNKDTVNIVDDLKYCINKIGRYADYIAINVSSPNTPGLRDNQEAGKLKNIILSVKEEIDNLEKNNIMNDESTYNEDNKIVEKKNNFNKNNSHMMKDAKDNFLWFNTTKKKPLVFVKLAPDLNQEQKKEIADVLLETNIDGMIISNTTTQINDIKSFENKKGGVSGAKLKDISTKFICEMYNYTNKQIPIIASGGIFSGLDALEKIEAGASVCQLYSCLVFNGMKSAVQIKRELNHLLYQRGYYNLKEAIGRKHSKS

[15] = inhibition of PAO1 biofilm formation – strain PAO1, LB-PBS medium, absorbance 600 nm, primary screen (AID 1176); further: test concentration not given here; conditions: P. aeruginosa PAO1 growth/biofilm, A600, 12 h; higher = more signal
[16] = growth modulation of vineyard yeast isolate – strain RM11-1a, OD600, basal, 24 h, primary screen (AID 1177);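 further: cultures grown under basal conditions with no added stressor; test concentration not given here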; conditions: S. cerevisiae RM11-1a growth, OD600, 24 h; higher = more signal, called active from +8 up or from −8 down
[17] = growth of efflux-deficient E. coli DRC39 – strain DRC39, OD650, 24 h, E. coli filamentation inducers, primary screen (AID 1178);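 further: growth measured as culture turbidity by optical density at 650 nm; test concentration not given here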; conditions: E. coli DRC39 acrAB, higher = more signal, called active from +8 up or from −8 down
[18] = growth of efflux-deficient E. coli DRC39 – strain DRC39, OD650, 48 h, E. coli filamentation inducers, primary screen (AID 1179);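 further: screen aims at cell division blockers that make cells filament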; conditions: E. coli DRC39 delta-acrAB growth, higher = more signal, called active from +8 up or from −8 down
[19] = viability profiling in RPMI8226 myeloma cells – cell-based, resazurin fluorescence, basal, 24 h, PK04 Diversity Set, profiling panel (AID 1180); conditions: higher = more signal;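 further: RPMI8826 multiple myeloma cell line at 5000 cells per well; test concentration not given here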
[20] = biological target: E3 ubiquitin-protein ligase XIAP (Homo sapiens) (UniProt P98170); assay: small molecules binding XIAP protein – biophysical, small-molecule microarray, fluorescence 635 nm, primary screen (AID 1181); conditions: higher = more signal;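 further: score merges 667 nm emission and signal to noise over triplicate slides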
Chain of E3 ubiquitin-protein ligase XIAP (Homo sapiens) (P98170 whole entry, looked up): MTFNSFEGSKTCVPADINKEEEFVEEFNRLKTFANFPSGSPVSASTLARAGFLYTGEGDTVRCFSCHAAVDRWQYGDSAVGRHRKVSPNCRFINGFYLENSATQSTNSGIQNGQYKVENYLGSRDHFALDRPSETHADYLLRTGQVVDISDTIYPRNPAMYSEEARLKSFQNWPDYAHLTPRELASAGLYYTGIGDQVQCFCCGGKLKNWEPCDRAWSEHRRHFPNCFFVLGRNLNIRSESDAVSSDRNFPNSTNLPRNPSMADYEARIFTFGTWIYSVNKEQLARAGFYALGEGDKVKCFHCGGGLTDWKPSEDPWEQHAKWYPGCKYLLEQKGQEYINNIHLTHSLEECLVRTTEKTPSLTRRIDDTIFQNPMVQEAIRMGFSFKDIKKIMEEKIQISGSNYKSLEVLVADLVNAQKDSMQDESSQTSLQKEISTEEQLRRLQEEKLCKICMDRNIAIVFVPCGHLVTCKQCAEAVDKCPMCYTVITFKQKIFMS

SMILES	z-score [1]	z-score [2]	z-score [3]	z-score [4]	z-score [5]	z-score [6]	z-score [7]	z-score [8]	z-score [9]	z-score [10]	z-score [11]	z-score [12]	z-score [13]	composite z-score [14]	z-score [15]	z-score [16]	z-score [17]	z-score [18]	z-score [19]	composite z-score [20]
C=CC[C@]1(C(N)=O)N=C(c2ccc(OCCCO)cc2)O[C@H]1c1ccccc1N=[N+]=[N-]	0.772	0.46	1.49	-1.04	0.656	0.462	0.903 (inactive)	-0.514	-0.747	-0.752 (inactive)	0.021	-0.925 (inactive)	-0.362 (inactive)	0.315 (inactive)	0.274 (inactive)	1.32 (inactive)	2.12 (inactive)	2 (inactive)	-0.733	0.217
CCOC(=O)C1=CCC(c2cccn2C(=O)OC(C)(C)C)N(S(=O)(=O)c2ccc(C)cc2)C1 (stereo not given)	-0.982	-0.838	-0.168	-3.2	-3.67	2.22	0.066 (inactive)	-1.11	-2.93	-0.373 (inactive)	0.573	-0.902 (inactive)	-0.926 (inactive)	0.068 (inactive)	-0.144 (inactive)	0.824 (inactive)	-0.484 (inactive)	0.605 (inactive)	-0.538	0.177
COC(=O)C(CC#Cc1ccc2c(c1)[C@]1(C(=O)N2)[C@H](C(=O)NC[C@H](O)c2ccccc2)[C@H]2C(=O)O[C@H](c3ccccc3)[C@H](c3ccccc3)N2[C@@H]1c1ccc(O)cc1)C(=O)OC	-0.244	-1.56	-0.0776	-1.46	-1.97	-2.14	-1.75 (inactive)	-0.933	-0.492	0.489 (inactive)	0.155	0.455 (inactive)	0.515 (inactive)	-5.06 (inactive)	1.05 (inactive)	0.518 (inactive)	-0.196 (inactive)	-0.556 (inactive)	-0.464	0.076
C=CCNC(=O)[C@@H]1[C@H]2C(=O)O[C@H](c3ccccc3)[C@H](c3ccccc3)N2[C@H](c2ccc(O)cc2)[C@@]12C(=O)N(C(=O)OCCOC)c1ccc(C#CCC(C(=O)OC)C(=O)OC)cc12	0.468	0.0473	0.419	-1.83	-2.88	0.206	0.605 (inactive)	-0.161	-0.012	-0.419 (inactive)	0.475	-0.17 (inactive)	0.716 (inactive)	-2.5 (inactive)	0.089 (inactive)	1.88 (inactive)	1.09 (inactive)	0.666 (inactive)	-1.73	0.0859
C=CC[C@]12N=C(c3ccc(OCCCO)cc3)O[C@H]1c1ccccc1N(CCC)C2=O	-1.36	0.538	-0.454	-2.03	-3.07	0.788	1.85 (inactive)	-1.07	-0.207	0.266 (inactive)	-0.151	-1.91 (inactive)	-1.14 (inactive)	-0.536 (inactive)	1.24 (inactive)	0.208 (inactive)	0.181 (inactive)	-0.464 (inactive)	-0.65	0.0655
CCOC(=O)C1=CC[C@@H](c2ccccc2)N(S(=O)(=O)c2ccc(C)cc2)[C@@H]1C#N	0.25	-0.415	0.278	-3.21	-2.77	0.43	0.726 (inactive)	-0.791	-2.41	0.433 (inactive)	0.794	-1.95 (inactive)	-1.43 (inactive)	-1.21 (inactive)	-0.088 (inactive)	0.455 (inactive)	-0.337 (inactive)	0.831 (inactive)	-1.57	-0.207
O=C1OCCC/C=C\[C@H]2OC34C=CCN(Cc5ccccc5)C(=O)[C@H]3N(CCO)C(=O)[C@@H]4C12 (stereo not given in full)	0.457	-0.728	1.21	1.64	0.998	1.03	0.857 (inactive)	-0.0351	-0.27	0.263 (inactive)	-0.122	-0.662 (inactive)	0.99 (inactive)	-0.0771 (inactive)	-0.152 (inactive)	-0.23 (inactive)	1.68 (inactive)	1.89 (inactive)	0.936	0.0015
C=C(/C=C\CNS(=O)(=O)c1ccc(C)cc1)[C@H](O)[C@H]1CCCN1S(=O)(=O)c1ccccc1[N+](=O)[O-]	-0.635	0.186	-1.3	-3.14	-1.51	-3.05	-0.955 (inactive)	-0.938	-0.671	0.0403 (inactive)	-0.527	0.487 (inactive)	-0.943 (inactive)	1.57 (inactive)	1.21 (inactive)	2.53 (inactive)	1.12 (inactive)	-0.23 (inactive)	-0.851	-0.0448
